Several values for one entry are separate records, joined by “and”; a condition that tells them apart may be missing. Equal values may be shown once. Results filed as inconclusive are left out. Entries that show only a call come without a potency. A number with no mark means an inactive call. Activity calls are given as the source filed them. The call rests on the fitted dose curve.
Experiment: qHTS assay to identify small molecule agonists of the endoplasmic reticulum stress response signaling pathway - cell viability counter screen (AID 1159517); further: nearly all actives have a fitted effect of over 50% in size
Details: ESRE-bla HeLa viability, CellTiter-Glo luminescence, 5 h; series mostly up to 61 µM
From the text: U.S. Tox21 Program National Center for Advancing Translational Sciences [NCATS] NIH Chemical Genomics Center [NCGC] U.S. Environmental Protection Agency [EPA] National Institutes of Environmental Health Sciences [NIEHS] National Toxicology Program [NTP] U.S. Food and Drug Administration [FDA] Tox21 Assay Overview: Endoplasmic Reticulum (ER) plays an important role in cellular signaling, protein folding/maturation, stress response, lipid biosynthesis, calcium storage and release etc. Under stress conditions, proteins in ER misfold or unfold, and leading to the expression of ER stress responsive genes. ER stress has been associated with a variety of pathophysiological conditions such as cancer, inflammation, neurodegenerative diseases, diabetes, ischemic heart disease etc. To identify the compounds that induce ER stress response, an ER stress reporter cell line, CellSensor ESRE-bla HeLa (Life Technologies, Carlsbad, CA) containing a beta-lactamase reporter gene under control of the Endoplasmic reticulum Stress Response Element (ESRE) was used to screen Tox21 10K compound library. The cytotoxicity of the Tox21 compound library against the ESRE-bla HeLa cell line was tested in parallel by measuring cell viability using the CellTiter-Glo assay in the same wells.
Tox21 Assay Protocol Summary: ESRE-bla HeLa cells were dispensed at 1,500 cells/6 uL of assay medium per well into black wall/clear-bottom 1536-well plates using a Multidrop Combi (ThermoFisher Scientific, Waltham, MA) dispenser. After the assay plates were incubated at 37 C and 5% CO2 for an overnight, 23 nL of compounds dissolved in DMSO, positive controls or DMSO only was transferred to the assay plate by a Pintool station (Kalypsys, San Diego, CA). The assay plates were incubated at 37 C and 5% CO2 for 5 hr. One uL of LiveBLAzer B/G FRET substrate (Life Technologies) was added using a FRD (Flying Reagent Dispenser, Aurora Discovery, San Diego, CA) and the plates were incubated at room temperature for 2 hr. Fluorescence intensity (405 nm excitation, 460 nm and 530 nm emissions) was measured using an Envision plate reader (PerkinElmer, Shelton, CT). For cytotoxicity, 4 ul/well of CellTiter-Glo reagent was added into the assay plates using an FRD. After 30 min incubation at room temperature, the luminescence intensity was measured using a ViewLux plate reader (PerkinElmer).
Potency means the concentration at half of the fitted maximal effect.

Compound | Potency | activity change, negative = cytotoxicity
CCCCCCCCCCCC(=O)OCC(C)OC(=O)CCCCC(=O)O (stereo not given) | inactive | 
CCO[C@@H]1O[C@H](C(COCc2ccccc2)OCc2ccccc2)[C@H](OCc2ccccc2)[C@H]1O (stereo not given in full) | inactive | 
CN(C)Cc1ccccc1O | inactive | 
COc1ccc2cc1Oc1ccc(cc1)C[C@H]1c3c(cc4c(c3Oc3cc5c(cc3OC)CCN(C)[C@@H]5C2)OCO4)CCN1C | inactive | 
CCCCCCCCCCCCCC[N+](C)(C)C | 37.6 µM (active) and 34.6 µM (active) and 23.9 µM (active) | 
O=S(=O)(O)c1ccc(N=Nc2c(O)ccc3ccccc23)cc1 | inactive | 
O=C(O)Cc1ccc2c(c1)C(=O)c1ccccc1CO2 | inactive | 
Nc1nc(N)nc(-c2cc(Cl)ccc2Cl)n1 | inactive | 
C#Cc1ccc(-c2ccccc2F)cc1 | inactive | 
Oc1cc(Cl)cc(Cl)c1Cl | inactive | 
COc1cc(C)ccc1O | inactive | 
c1ccc(C(O[C@@H]2CCCN(CCc3ccc4c(c3)OCO4)C2)c2ccccc2)cc1 | inactive | 
O=C(O)c1cc(N=Nc2ccc([N+](=O)[O-])cc2)ccc1O | inactive | 
CC1(C)CCC[C@]2(C)[C@H]3CCO[C@]3(C)CC[C@@H]12 | inactive | 
COC1=C(OC)C(=O)C(CCCCCCCCCCO)=C(C)C1=O | inactive | 
Cc1cc(C(C)(C)C)cc(C)c1CC1=NCCN1 | inactive | 
Nc1nc2c(ncn2COCCO)c(=O)[nH]1 | inactive | 
CCCCN(CCCC)CC(O)c1cc(Cl)cc2c1-c1ccc(Cl)cc1/C2=C/c1ccc(Cl)cc1 (stereo not given) | inactive | 
Cc1cc(C)c(/C=C2\C(=O)Nc3ccccc32)[nH]1 | inactive | 
COc1ccc(-c2coc3cc(O)ccc3c2=O)cc1 | inactive | 

Compound | Potency | activity change, negative = cytotoxicity
CC1(C)CCC[C@]2(C)[C@H]3CC(=O)O[C@]3(C)CC[C@@H]12 | inactive | 
Cc1cccc(C(=O)O)c1O | inactive | 
NC[C@H]1O[C@H](O[C@H]2[C@H](O[C@@H]3O[C@H](CO)[C@@H](O)[C@H]3O)C(O)[C@H](N)C[C@@H]2N)[C@H](N)[C@@H](O)[C@@H]1O (stereo not given in full) |  | -1.85% [at 6.95 µM]
O=S(=O)(O)c1ccccc1/C=C/c1ccc(-c2ccc(/C=C/c3ccccc3S(=O)(=O)O)cc2)cc1 | inactive | 
Cc1c(C)c2c(c(C)c1OC(=O)c1cccnc1)CC[C@@](C)(CCC[C@H](C)CCC[C@H](C)CCCC(C)C)O2 | inactive | 
CCCCCCCCCCC[C@@H](C[C@@H]1OC(=O)[C@H]1CCCCCC)OC(=O)[C@H](CC(C)C)NC=O | inactive | 
COCCOc1cc2cc(C(=O)NC3CCN(C(C)C)CC3)n(CC(=O)Nc3ccc(Cl)cn3)c2cn1 | inactive | 
CCCNCCC | inactive | 
O=C1CCCCCCCCCCCCCCCO1 | inactive | 
C#CC1(O)CC[C@H]2[C@@H]3CCC4=CCCC[C@@H]4[C@H]3CC[C@@]21C (stereo not given in full) | 49 µM (active) and 10.7 µM (active) | 
CCCCC(CC)CN1CN(CC(CC)CCCC)CC(C)(N)C1 (stereo not given) | 21.3 µM (active) | 
COC(=O)C1=C(C)NC(C)=C(C(=O)OCCN2CCN(C(c3ccccc3)c3ccccc3)CC2)C1c1cccc([N+](=O)[O-])c1 (stereo not given) | inactive | 
CCCCCCCCCCCCCC[N+](C)(C)Cc1ccccc1 | 17.7 µM (active) and 23.9 µM (active) | 
CC(C(=O)O)c1ccc2c(c1)[nH]c1ccc(Cl)cc12 (stereo not given) | inactive | 
COc1c(C)c2c(c(O)c1C/C=C(\C)CCC(=O)OCCN1CCOCC1)C(=O)OC2 | inactive | 
CC(C)=CCC1=C(O)c2ccccc2C(=O)C1=O | inactive | 
CCCCCCCCCCCCCCCC[N+](C)(C)CC | 24.6 µM (active) | 
COc1cc2nc(N3CCN(C(=O)c4ccco4)CC3)nc(N)c2cc1OC | inactive | 
CC(=O)[C@H]1CC[C@H]2[C@@H]3CCC4=CC(=O)CC[C@]4(C)[C@H]3CC[C@]12C | inactive | 
OC/C=C/CO | inactive | 

Source: PubChem BioAssay (Tox21)
